Compound activity deposited in PubChem by Broad Institute.
HSF1 inhib – HSF1 inhibition. NIH3T3-HGL HSE-luciferase, MG132-induced, luminescence 8 h; active compounds read low. activity change, negative = inhibition, % at 7.5 µM (by protocol). actives 0.77% (n = 300,000). AID 2098;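 active = more than half of replicate wells show activity change below -50%, luminescence cut by over half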;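 also: luciferase reports HSF-1 transcriptional activity via heat shock element; 0% = median of DMSO wells and -100% = zero luminescence signal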
HSF-1 act – increases HSF-1 driven luciferase reporter signal; NIH3T3-HGL HSF-1 luciferase reporter, MG132, 8 h; 100% = twice DMSO control signal; activation, % at 9 µM; actives 1.7% (n = 300,000); AID 504408;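 active = mean replicate activation of at least 50% with a set share of replicates each reaching 50%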;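 also: 0% = median of the neutral control wells and 100% = twice that signal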
esBAF inh – blocks esBAF chromatin remodeling in mouse ES cells; Bmi1-luciferase knock-in reporter, 24 h; 100% = twice the neutral-well signal; reporter increase, % at 12.5 µM; actives 2% (n = 350,000); in the data active = activation above about 40%;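 also: 0% = median of the plate's neutral control wells and 100% = double that signal; a rise in the Bmi1 reporter signal indicates esBAF inhibition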
Vif imaging – inhibitors of HIV Vif. HEK293T cells, Vif self-association by quenched fluorescence, imaging, 24 h. inhibition, % at 7.49 µM. actives 0.35% (n = 340,000). AID 602346; in the data active = inhibition above about 50%, passing the limit was not always enough
Active calls of the source: *; x = not tested or not shown. Sampled rows, rich in hits. Any-hit rate of the full collection: about 3.4%.

SMILES | HSF1 inhib | HSF-1 act | esBAF inh | Vif imaging
CC=Cc1ccc2n(c1=O)C[C@H]1[C@H](CO)[C@@H](C(=O)NCC3CC3)N(CCC(F)(F)F)[C@@H]21 (mixture of isomers) | x | x | -0.5 | x
Fc1ccc(-c2ccc3nccn3c2)cc1Cl | x | x | 9.4 | -1.5
CS(=O)(=O)c1ccc2nc(NC(=O)C3CCCO3)sc2c1 (configuration not stated) | 5.8 | -9.7 | x | 1.1
CSc1sccc1/C=C(/C#N)C(=O)c1ccco1 | -1.2 | 9.3 | 2.3 | 151.4*
O=C(CSc1nncc2ccccc12)Nc1cccc(O)c1 | 28.5 | 66.5* | -0.3 | 5.0
CC=Cc1ccc2n(c1=O)C[C@@H]1[C@@H](CO)[C@H](C(=O)NC3Cc4ccccc4C3)N(CCC)[C@H]21 (mixture of isomers) | x | x | -3.4 | x
COc1ccc(C2Nc3ccccc3C(=O)N2c2ccccc2)cc1CN1CCOCC1 (configuration not stated) | -2.5 | 10.8 | 25.0 | 5.8
COc1c2ccoc2nc2c(OC)c(OCC(O)C(C)(C)O)ccc12 (configuration not stated) | x | x | 7.8 | x
CCC(=O)N1C[C@H](C)[C@@H](OC)CN(C)C(=O)c2cc(NC(=O)NC(C)C)ccc2OC[C@@H]1C | x | x | -2.2 | x
Fc1cccc2sc(Nc3nc4cc5c(cc4s3)OCO5)nc12 | 21.9 | 36.3 | 95.6* | -8.0
COc1cccc(C(=O)N/N=C/C(Br)=C/c2ccccc2)c1 | 45.7 | 55.9* | x | -6.9
CC1=C(C(=O)Nc2ccc(CC(=O)NCc3ccc(OC(C)C)cc3)cc2)SCCO1 | -8.3 | 4.3 | 45.9* | -0.2
COc1ccc(CCNc2oc(COc3ccc(Br)cc3)nc2C#N)cc1OC | 32.8 | 55.8* | -6.8 | -2.3
N#C[C@@H]1[C@@H](c2ccc(C#Cc3ccccc3F)cc2)[C@H](CO)N1C(=O)C1CCCCC1 | x | x | 14.9 | x
Cc1ccc2nc(NC(=S)NC(=O)c3cccs3)sc2c1 | 13.6 | 8.8 | 50.6* | 0.3
N=c1c2c(ncn1CCCO)Oc1c(ccc3ccccc13)C2c1ccccc1 (configuration not stated) | -65.7* | -72.5 | x | -4.6
C[C@H](CO)N1C[C@H](C)[C@H](CN(C)C)Oc2c(NS(=O)(=O)c3cn(C)cn3)cccc2C1=O | x | x | 1.9 | x
CCOC(=O)Nc1ccc2c(CN(C)Cc3ccc(F)cc3)cc(=O)oc2c1 | 7.5 | 28.2 | -7.2 | 10.9
CCC(=O)N1[C@@H]2Cn3c(ccc(C4=CCCC4)c3=O)[C@H]1[C@@H](C(=O)N[C@@H](C)c1ccccc1)[C@@H]2CO | x | x | -1.3 | x
O=C(N/N=C/c1cc2c(cc1Br)OCO2)c1ccccn1 | 30.7 | 60.1* | x | -6.2
CCNC(=S)N(Cc1cccs1)Cc1cc2cc(OCC)ccc2[nH]c1=O | 12.0 | 13.8 | -0.2 | 5.4
Cc1cccc(Oc2coc3cc(O)ccc3c2=O)c1 | -3.2 | 15.3 | 58.7* | -10.5
CSc1ccccc1NC(=O)c1ccc(Br)o1 | 23.1 | 26.6 | 51.7* | 29.3
CCCCOc1ccc(-c2ncc([N+](=O)[O-])cn2)cc1 | 5.6 | 17.7 | 83.4* | -8.9
CCOc1cc2c(C#N)c(N3CCCCC3)nc(N)c2c(N)n1 | 9.6 | 12.0 | 54.5* | x
SMILES | HSF1 inhib | HSF-1 act | esBAF inh | Vif imaging
COc1cc(/C=C(\C#N)C(=O)NC2CCCCC2C)ccc1OS(=O)(=O)c1ccc(C)cc1 (configuration not stated) | 50.0 | 64.1* | x | 2.5
CCCCCCN(C(=O)CCCCCN1C(=O)NC(c2ccc(-c3ccccc3)cc2)C(C(=O)OCc2ccccc2)=C1C)C(C(=O)NCCCC)c1ccc(OCC(=O)OC)c(C(=O)OC)c1 (configuration not stated) | -6.7 | -16.4 | x | x
CCOc1ccc(-c2cnc(NCc3cccc4ccccc34)n2CCOC)cc1 | -83.3* | -87.7 | 0.7 | -3.0
C[C@H](CO)N1C[C@H](C)[C@H](CN(C)C(=O)Nc2ccc(F)cc2)Oc2ccc(NC(=O)CCCCCC(=O)Nc3ccccc3N)cc2CC1=O | x | x | 2.9 | x
CO[C@@H]1CN(C)C(=O)c2cc(NC(C)=O)ccc2OC[C@@H](C)N(C(=O)CN2CCOCC2)C[C@H]1C | x | x | -4.9 | x
Cc1c(C(=O)NCc2ccccn2)oc2ccc(S(=O)(=O)N3CCOCC3)cc12 | -1.1 | 0.7 | -3.4 | 86.4*
Clc1c(CSc2nc3ccccc3o2)nc2ccccn12 | 51.6 | 86.6* | 0.7 | x
CC(=O)N[C@H]1C=C[C@H](CC(=O)NCc2ccc(Cl)cc2)O[C@@H]1CO | x | x | 1.1 | x
O=C(C[C@@H]1CC[C@@H]2[C@H](COC[C@@H](O)CN2C(=O)Nc2ccccc2)O1)NCCc1ccncc1 | x | x | 6.9 | x
CCCN1C[C@@H](C)[C@H](OC)CN(C)C(=O)c2ccc(NC(=O)c3cccc(F)c3)cc2OC[C@@H]1C | x | x | 1.3 | x
Cc1cc(C)cc(NC(=O)c2ccc3nc[nH]c3c2)c1 | -1.0 | 12.7 | 24.0 | -1.6
O=C1c2ccccc2C(=O)c2c1oc(C(F)(F)F)c2C(=O)c1ccccc1 | -78.3* | -80.3 | x | -3.7
Brc1ccc(OCc2cn3ccccc3n2)cc1 | 53.0 | 83.1* | x | -0.9
Cc1cccc(OCC(=O)Nc2ccc3c(c2)OCO3)c1C | 10.3 | 5.1 | 12.4 | 5.5
COc1cccc(NC(=O)N[C@H]2CC[C@H](CC(=O)NCc3ccccn3)O[C@@H]2CO)c1 | x | x | -2.1 | x
COc1cc(NC(=O)CC(C)S(=O)(=O)c2ccc3c(c2)NC(=O)CO3)cc(OC)c1OC (configuration not stated) | 12.1 | 54.7* | -4.3 | -2.8
